An excerpt weighted towards active compounds, which were near 19% of everything screened.
HT1080 IDH1KD tx: qHTS for induction of synthetic lethality in tumor cells producing 2HG: qHTS for the HT-1080-IDH1KD cell line; AID 686971, 2013; HT-1080 IDH1 knockdown viability, ATP luminescence, 48 h; Potency, µM (titrated, usually from 46.1 µM), without a hit: at the top dose activity, negative = toxicity, most hits filed as cytotoxic; hit rate 2% among 360,000;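 note: potency is the fitted concentration of half-maximal effect; 0% = DMSO wells and -100% = cell-free medium wells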
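Assay cells: HT-1080 with IDH1 knockdown, 750 per well, RPMI/5% FBS. Exposure: 48 h at 37 °C following 2 h pre-incubation. Read: CellTiter-Glo luminescence; fitted concentration-response, curve class assigned.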
TDP1 cell noCPT: qHTS for Inhibitors of human tyrosyl-DNA phosphodiesterase 1 (TDP1): qHTS in cells in absence of CPT; Potency, µM (highest dose often 46.2 µM), for the others: at the highest dose activity change, negative = growth inhibition, actives largely listed as inhibitors; hit rate 15% among 420,000; DT40 Tdp1-/- hTDP1 cells, no CPT, ATP luminescence, 48 h; note: potency is the fitted concentration of half-maximal effect; nearly all actives have a fitted effect of over 55% in size
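Growth kinetics read by CellTiter-Glo luminescence after ≥48 hr at 37 °C. Cells: DT40 Tdp1-/- stably carrying human TDP1, 400 per well, compound exposure in the absence of CPT (DMSO vehicle).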
DT40 TDP1 CPT: qHTS for Inhibitors of human tyrosyl-DNA phosphodiesterase 1 (TDP1): qHTS in cells in presence of CPT; chicken DT40 Tdp1-/-;hTDP1 cells + 20 nM CPT, ATP luminescence, 48 h; hit rate 12% among 420,000; Potency, µM (highest dose often 46.2 µM), without a hit: top-dose activity change, negative = growth inhibition, hits mostly inhibitors; note: potency is the fitted concentration of half-maximal effect; nearly all actives have a fitted effect of over 55% in size
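Chicken DT40 Tdp1-/- cells complemented with human TDP1, 400 cells/well, exposed to compounds plus 20 nM camptothecin for at least 48 h at 37 C; viability read as ATP content by CellTiter-Glo luminescence.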
HT1080NT lethal: qHTS for induction of synthetic lethality in tumor cells producing 2HG: qHTS for the HT-1080-NT fibrosarcoma cell line | HT-1080-NT fibrosarcoma viability, CellTiter-Glo ATP luminescence, 48 h | Potency, µM (titrated, usually from 46.1 µM), inactives show top-dose activity, negative = less viability, most hits filed as cytotoxic | hit rate 1.6% among 360,000;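 note: NT is the 2HG producing partner of a matched IDH1 knockdown line; potency is the fitted concentration of half-maximal effect; 0% = DMSO-treated cells and -100% = media-only wells without cells; nearly all actives have a fitted effect of over 55% in size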
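HT-1080-NT fibrosarcoma cells (2HG-overproducing), 750 cells/well in RPMI with 5% FBS, dosed after 2 h and incubated 48 h at 37C. CellTiter-Glo luminescence normalized to DMSO and no-cell wells; concentration-response curves fitted and classed.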
IL1B secr inh: qHTS for Inhibitors of Inflammasome Signaling: IL-1-beta AlphaLISA Primary Screen. THP-1 LPS/ATP IL-1B secretion, AlphaLISA, 16 h; hits give low values. activity change, % at 57.5 µM. hit rate 4.7% among 360,000. AID 743279, 2014; in the data active = activity change below about -50%; inconclusive = mostly about -30% to -49%
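Secreted IL-1B measured by AlphaLISA bead assay after 16 h compound exposure of THP-1 cells; compounds (final up to 57.5 uM) added 1 h before LPS (250 ng/mL) and ATP (1.25 mM) stimulation; lower signal means less secretion.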
ELG1 DNA repair: qHTS screen for small molecules that inhibit ELG1-dependent DNA repair in human embryonic kidney (HEK293T) cells expressing luciferase-tagged ELG1; hit rate 2.3% among 330,000; HEK293T ELG1-luciferase reporter, luminescence, 16 h; DNA damage induced by 5-fluorouridine; Potency, µM (series often up to 46.1 µM), for inactives: at the highest dose activity change, negative = inhibition, most hits filed as inhibitors; AID 504467, 2011; note: potency is the fitted concentration of half-maximal effect; nearly all actives have a fitted effect of over 55% in size
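Quantitative HTS, concentration-response format. 2,000 cells/well co-treated with 5-fluorouridine and compound, 16 hr in 5% CO2 at 37 °C; ONE-Glo luminescence read after 30 min.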
An asterisk follows results filed as active; ? = inconclusive; nt = not tested or not shown; ! = a repeat was not active. Unless noted, calls come from the whole dose curve; as a rule, active = well fitted curve in the direction sought with a large enough effect; inconclusive = small, poorly fitted or top-dose-only effect, or another doubt; inactive = no such curve, though single readings can be large; an effect the other way counts as inactive or inconclusive. Unless noted, % is set by controls: 0 for no effect and ±100 for the full control effect.

SMILES	HT1080 IDH1KD tx	TDP1 cell noCPT	DT40 TDP1 CPT	HT1080NT lethal	IL1B secr inh	ELG1 DNA repair
O=C1COc2ccc(-c3csc(=Nc4ccc(OC(F)F)cc4)n3CC3CCCO3)cc2N1 (configuration not stated)	?	16µM*	?	?	-65*	?
O=C1NCN(c2ccccc2)C12CCN(C(c1nnnn1C1CCCC1)C1CC1)CC2 (configuration not stated)	-7%	?	?	0%	-22	nt
CN1C(=O)/C(=C/c2ccc(Cl)s2)C(=O)NC1=S	?	9.2µM*	7.3µM*	?	-97*	24%
O=c1oc2ccccc2n1CCCOc1ccccc1	21%	-22%	2%	19%	-23	?
CC(C)(C)c1ccc(C(=O)Nc2ccc(NC(=O)c3ccco3)cc2)cc1	10µM*	?	?	10µM*	7	14%
COC(=O)C1=C(c2cc3ccccc3s2)C[C@@H]2CC[C@H]1N2C(=O)NCCCOC(C)C	12%	18µM*	18µM*	5%	4	nt
COC(=O)C1=C(c2cccc(OC)c2OC)C[C@@H]2CC[C@H]1N2C(=O)NC1CCCCC1	12%	?	-23%	4%	8	nt
O=C(Nc1ccccc1)c1cc(C2CCCN(C(=O)C3CC3)C2)on1 (configuration not stated)	0%	?	?	-45%	7	nt
COc1ccc(-n2c(CN3CCOCC3)nc3ccccc3c2=O)c(OC)c1	7%	?	?	2%	-5	-5%
O=C(NCCN1CCC(n2c(=O)[nH]c3ccccc32)CC1)c1ccc2ccccc2c1	?	?	23µM*	-75%	nt	nt
N#Cc1ccc2nc(-c3ccc(CN4CCC(n5c(=O)[nH]c6ccccc65)CC4)cc3)c(-c3ccccc3)nc2c1	?	9.2µM*	5.8µM*	?	-66*	nt
COc1ccc(Cl)cc1NC(=O)CN1C(=O)CN=C(c2ccccc2)c2cc(Cl)ccc21	nt	15µM*	?	nt	nt	nt
c1ccc(N2[C@@H]3CC[C@H]2c2ccccc2C3)cc1	3%	?	?	18%	33	nt
CCOP(=O)(/C=C(\Cl)c1ccccc1)C(O)c1ccc(F)cc1 (configuration not stated)	4%	16µM*	?	15%	-13	-12%
CCOC(=O)c1ccc(CNCc2ccc(Br)cc2)cc1	-3%	?	?	-10%	-3	15%
Ic1cncc(OC[C@@H]2CCN2)c1	nt	-1%	14%	nt	nt	nt
COc1ccc2[nH]c3c(c2c1)CCN1C(=O)C(CC(=O)NCc2cccc(C(F)(F)F)c2)C[C@H](C(=O)N2CCCCC2)[C@@]31C (some centres not stated)	-16%	8.2µM*	10µM*	-4%	-53*	?
C/C=C(\CC)C(=O)NC(N)=O	nt	-13%	7%	nt	nt	nt
Cc1ccc(OCC(=O)NCCN2CCN(C(=O)COc3ccc(C)cc3)CC2)cc1	1%	-21%	-7%	1%	-19	9%
COc1ccc(CN2CCN(Cc3ccccc3F)CC2)cc1	11%	-28%	-6%	2%	-1	?
CN1C(=O)C(=Cc2cn(CC#N)c3ccccc23)C(=O)N(C)C1=O	10%	6%	1%	5%	-9	0%
Cc1sc2ncnc(SCC(=O)Nc3ccc(S(=O)(=O)N4CCOCC4)cc3)c2c1C	-14%	29µM*	23µM*	-11%	-4	?
COC(=O)c1c(OCc2cccnc2)cc(=O)n2c1CCN(Cc1cc3c(cc1Cl)OCO3)CC2	nt	18µM*	?	nt	nt	nt
COC(=O)[C@H]1[C@H]2C[C@@H]3c4[nH]c5cc(OC)ccc5c4CCN3C[C@H]2C[C@@H](OC(=O)/C=C/c2cc(OC)c(OC)c(OC)c2)[C@@H]1OC	?	13µM*!	?	?	50	-16%
CC[N+](CC)(CCCNC1=CC(=O)C(NCCC[N+](CC)(CC)Cc2ccccc2)=CC1=O)Cc1ccccc1	nt	-1%	-1%	nt	nt	nt
SMILES	HT1080 IDH1KD tx	TDP1 cell noCPT	DT40 TDP1 CPT	HT1080NT lethal	IL1B secr inh	ELG1 DNA repair
CC(=O)OC1CC2(C)C(C(C)=O)CCC2C2CCC3=CC(=O)CCC3(C)C12 (configuration not stated)	7%	?	?	7%	-15	nt
ClCCOCOCCCl	10%	-9%	4%	26%	31	18%
OCC1CCCN2CCCCC12 (configuration not stated)	nt	-6%	6%	nt	nt	nt
Cc1ccc(N)cc1N	2%	6%	4%	24%	-23	?
CCCC1=Nc2cc(C(=O)NCCCN(CC)CC)ccc2Sc2ccccc21	nt	29µM*	?	nt	nt	nt
CCCNC(=O)N1[C@H]2CC[C@@H]1C(C(=O)OC)=C(c1ccc(OC)c(OC)c1)C2	0%	-11%	-3%	?	26	22%
CC(C)NS(=O)(=O)c1ccc2c(c1)oc(=O)n2C	-8%	?	-17%	0%	0	17%
COc1ccccc1CCNCc1ccc(OC)c(OC)c1OC	-3%	12µM*	26µM*	-11%	?	-1%
C/C(=N\NC(=O)c1ccccc1)c1c(O)n(C2CCCCC2)c(=O)[nH]c1=O	0%	-8%	2%	-7%	-5	4%
CC1NCCOC1c1ccccc1 (configuration not stated)	nt	-6%	-1%	nt	nt	nt
CN(C)S(=O)(=O)c1ccc(C(=O)NNc2nc(-c3ccccc3)c3cc(Br)ccc3n2)cc1	-10%	?	?	1%	-60*	23µM*
O=C(Cc1c(O)c2ccccc2oc1=O)c1ccc(F)cc1	20%	-26%	-16%	19%	3	?
COc1ccc(N/N=C/c2c(O)n(-c3ccc(C)c(C)c3)c(=O)[nH]c2=O)cc1	?	29µM*	?	?	-6	0%
COc1ccccc1N1CCN(Cc2ccccc2)CC1	5%	-25%	-1%	2%	14	-11%
CN(C)C(=O)Oc1noc2cc(Cl)ccc12	-4%	-13%	-3%	-3%	-14	7%

Screening data: PubChem BioAssay, National Center for Advancing Translational Sciences (NCATS)
